Among all 52,000 compounds or so, about 4,300 (8.3%) were called active. The entries come from a sample that favours actives as a whole. Values without a mark were called inactive. Rule as the data show it: active = survival mostly below about 52% (no sharp cut-off); inactive = mostly above about 56%.
System: DeltatarO mutant
Assay: growth inhibition of S. aureus wild type versus tarO mutant, primary screen, teichoic acid synthesis inhibitors, RN4220, OD600 (AID 463173)
Conditions: OD600, 18 h, active compounds read low, screened at 18.75 µg/mL (by protocol)

Going from CNS(=O)(=O)c1ccc(NC(=O)c2cnn3c(C(F)F)cc(-c4ccccc4)nc23)cc1 to CC(C)c1ccc(NC(=O)c2cnn3c(C(F)F)cc(-c4ccccc4)nc23)cc1, the survival falls from 66% to 65%.

Compared with O=C(Nc1cc(F)ccc1F)c1cnn2c(C(F)F)cc(-c3ccccc3)nc12, CC(C)NC(=O)c1cnn2c(C(F)F)cc(-c3ccccc3)nc12 is lower in survival: 130% for the first, 92% for the second.

Going from COC(=O)c1ccc(C(=O)OC)c(NC(=O)c2cnn3c(C(F)F)cc(-c4ccc(C)cc4)nc23)c1 to COc1ccc(-c2cc(C(F)F)n3ncc(C(=O)Nc4cc(C)on4)c3n2)cc1, the survival rises from 60% to 85%.

Going from CCCCn1nc(CC(=O)O)c2ccccc2c1=O to CCC1Oc2ccccc2N(CC(=O)NCc2cc(OC)ccc2OC)C1=O (stereo not given), the survival rises from 83% to 85%.

Compared with COC(=O)c1ccccc1NC(=O)C1(c2cccs2)CCOCC1, COc1cccc(NC(=O)Cn2cc(C(=O)C3CCCCC3)c3ccccc32)c1 is lower in survival: 83% for the first, 79% for the second.

Compared with COc1ccc(NC(=O)CN(C)S(=O)(=O)c2cnc[nH]2)cc1Cl, CCc1cccc(-n2c(=O)c3cccnc3n2CC(=O)Nc2ccc(OC)c(Cl)c2)c1 is higher in survival: 98% for the first, 104% for the second.

Going from COc1ccc(C(=O)NCCn2cc(SCC(=O)Nc3cccc(C)c3)c3ccccc32)cc1 to COc1ccc(CNC(=O)c2ccc(NC(=O)N3CCSc4ccccc43)cc2)cc1, the survival falls from 60% to 56%.

Compared with Cc1ccc(-n2c(=O)c3c(C)c(C(=O)N(C)C)sc3n(CC(=O)C(C)(C)C)c2=O)cc1C, COc1cccc(CNC(=O)CCc2c(C)nc3c4c(C)cc(C)nc4nn3c2C)c1 is lower in survival: 107% for the first, 80% for the second.

Going from Cc1ccc(NC(=O)Cn2c(=O)n(CC(=O)NCCc3ccccc3)c(=O)c3ccccc32)cc1 to CC(C)NC(=O)CSc1nc2ccccc2c(=O)n1Cc1ccc(C(=O)NC(C)C)cc1, the survival rises from 89% to 105%.

First: CCC(C(=O)NC1CCCC1)N(C(=O)c1snc(C(N)=O)c1N)c1ccccc1 (stereo not given)
Second: COc1cccc(NC(=O)N(Cc2nc3ccccc3c(=O)[nH]2)C2CCCCC2)c1
The survival of the first is lower: 73% for the first, 83% for the second.

Going from COc1cccc(NC(=O)N(Cc2c[nH]c3ccccc23)C2CCCCC2)c1 to COc1cccc(NC(=O)N(Cc2c[nH]c3ccccc23)C2CCCCCC2)c1, the survival falls from 65% to 46%.

First: COc1ccc(-c2csc3nc(-c4ccccc4)oc(=O)c23)cc1OC
Second: COc1ccc(-c2csc3nc(-c4ccc(C)cc4)oc(=O)c23)cc1OC
The survival of the first is higher: 115% for the first, 63% for the second.

Compared with C=CCc1cccc2cc(NC(C)=O)c(=O)oc12, C=CCc1cccc2cc(C(=O)Nc3cccc(Cl)c3)c(=O)oc12 is higher in survival: 76% for the first, 79% for the second.

Compared with COc1ccc(CNC(=O)CSc2ncc(S(=O)(=O)c3ccc(Br)cc3)c(=O)[nH]2)cc1, COc1ccc(-c2noc(CNS(=O)(=O)c3ccc(Br)cc3)n2)cc1OC is higher in survival: 62% for the first, 70% for the second.

CCCCNc1nc(Oc2ccc(OCCC)nn2)nc(N(C)C)n1 and COc1cccc(-c2noc(COc3cccc(C)c3C)n2)c1 are the same in survival: 84% for the first, 84% for the second.

Compared with COc1cccc(-c2noc(COc3ccccc3Cl)n2)c1, COc1ccc(C(=O)NCc2nc(-c3cccc(C)c3)no2)cc1OC is higher in survival: 81% for the first, 98% for the second.

First: COc1ccc(N2CCN(c3ccc(-c4nc(-c5cccc(C)c5)no4)cc3[N+](=O)[O-])CC2)cc1
Second: COc1cc(OC)cc(-c2nc(-c3ccc4c(c3)[nH]c(=O)n4C)no2)c1
The survival of the first is lower: 75% for the first, 94% for the second.

First: COc1ccc(-c2noc(COc3cc(C)c(Br)c(C)c3)n2)cc1OC
Second: CCc1ccc(OCC(=O)NCc2nc(-c3cccc(C)c3)no2)c(Br)c1
The survival of the first is lower: 60% for the first, 94% for the second.

COc1ccc(-c2cc(C(F)F)n3ncc(C(=O)Nc4cc(OC)ccc4OC)c3n2)cc1 was tested, and the survival was 51% (active).
CCN(CC)c1ccc(NC(=O)c2cnn3c(C(F)F)cc(-c4ccccc4)nc23)cc1 was tested, and the survival was 59% (active).
CCOc1ccccc1NC(=O)c1cnn2c(C(F)F)cc(-c3ccccc3)nc12 was tested, and the survival was 58% (active).
In the case of COc1cccc(NC(=O)N(Cc2cn(C)c3ccccc23)C2CCCCC2)c1, the survival is reported as -12% (active).
In the case of COc1cccc(NC(=O)N(Cc2cn(C)c3ccccc23)C2CCCCCC2)c1, the survival is reported as -13% (active).
COc1ccc(-c2csc3nc(-c4ccc(F)cc4)oc(=O)c23)cc1OC was tested, and the survival was 48% (active).
In the case of C=CCc1cccc2cc(C(=O)Nc3ccc(F)cc3)c(=O)oc12, the survival is reported as 44% (active).
COc1cc(OC)cc(-c2nc(-c3cccc(C)c3)no2)c1 was tested, and the survival was -3% (active).
With CCc1ccc(OCc2nc(-c3ccc(OC)c(OC)c3)no2)c(Br)c1 the survival was 33% (active).

Source: PubChem BioAssay AID463173 (ICCB-Longwood Screening Facility, Harvard Medical School, 2010)
